Assay results as given in PubChem BioAssay (NCI).
The panel holds about 83,000 compounds, 20% with a hit somewhere; the sample as a whole holds those more often.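 Testing used 96-well plates and a 48-hour single-concentration exposure. Example: -40 means 40% of the starting cells died.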 A number with no mark means an inactive call. Activity calls are given as the source filed them. The calls were made as follows: active = growth percent below 10; inactive = the rest.

Each compound was assayed on MDA-MB-468 breast (assay: NCI-60 one-dose screen, 48 h (100 = growth as untreated, 0 = no growth, -100 = all killed)). Details: 10 µM unless noted.
In the case of `CCCCOCc1cc(CN2CCN(C)CC2)c(O)c2ncccc12`, the growth is reported as 46.1%.
`CCOC(=O)C1=C(C)n2nc(CC#N)c(C#N)c2NC1c1ccc(Cl)cc1` (stereo not drawn) gave a growth of 117%.
With `CC1=NNC(=O)C1CCC(=O)N/N=C(\C)c1ccc2ccccc2c1` (stereo not drawn) the growth was 119%.
`COc1ccc(C2CC(c3cccc(Nc4ccncc4)c3)=NN2c2ccccc2)cc1` (stereo not drawn) showed a growth of 15.7%.
`CS(=O)(=O)c1ccc(-n2cc(/C=C/C(=O)c3ccc(NC(=O)CO[N+](=O)[O-])cc3)c(-c3ccc(Cl)cc3)n2)cc1` was tested, and the growth was 94.1%.
Work on `CC(=O)[C@@H]1CC[C@]2(C(N)=O)CC[C@]3(C)[C@H](CC[C@@H]4[C@@]5(C)CCC(=O)C(C)(C)[C@@H]5CC[C@]43C)[C@@H]12` yielded a growth of 98.5%.
In the case of `COc1cc(OC)cc(C(=O)Nc2cnc(Nc3ccc(N4CCOCC4)nc3)nc2Oc2ccc(C(F)(F)F)cc2)c1`, the growth is reported as 81.1%.
`COC(c1ccc2ccccc2c1)C(C)C(F)F` (stereo not drawn) showed a growth of 99.7%.
With `NC(=O)CC1(O)C=C(Br)C(=O)C(Br)=C1` the growth was -9.32% (active).
Work on `CCCCCCCCCc1cc(CN2CCCCC2)c(O)c(CN2CCCCC2)c1` yielded a growth of 40.4%.
For `c1ccc(-c2nnc(-c3c[nH]c4ncccc34)s2)cc1`, the growth was 79.9%.
`O=C1C(Cl)=C(NCCCCCCNC2=C(Cl)C(=O)c3ccccc3C2=O)C(=O)c2ccccc21` showed a growth of 89.2%.
`CCCCCc1ccc(S(=O)(=O)Nc2cccc(-c3csc(NC(=O)CCCCCN4CCN(CCO)CC4)n3)c2)cc1` gave a growth of 85%.
